{"source": "PubChem BioAssay AID1159580", "about": "(chemical genetic matrix, 2015)", "assay": "chemical genetic growth profiling, strain panel (AID 1159580);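 also: tested at 20 µM; growth read once vehicle control cultures reached saturation at 30 °C; 1 = growth at the plate median or of vehicle wells; lower values mean less growth of the strain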", "conditions": "S. cerevisiae deletion strains, growth OD", "key": {"[1]": {"conditions": "locus YHR030C, strain SLT2, active compounds read low"}, "[2]": {"conditions": "locus YHR079C, strain IRE1, active compounds read low"}, "[3]": {"conditions": "locus YJL095W, strain BCK1, active compounds read low"}, "[4]": {"conditions": "locus YJR066W, strain TOR1, active compounds read low"}, "[5]": {"conditions": "locus YLR113W, strain HOG1, active compounds read low"}, "[6]": {"conditions": "locus YNL183C, strain NPR1, active compounds read low"}, "[7]": {"conditions": "locus YOR231W, strain MKK1, active compounds read low"}, "[8]": {"conditions": "locus YPL256C, strain CLN2, active compounds read low"}}, "note": "Screen size: about 5,500 compounds; about 2,000 (36%) were called active. Not shown: some 18% with an inconclusive outcome. This is one part of the list. A number with no mark means an inactive call. Rule as the data show it: active = normalized growth mostly below about 0.91 (no sharp cut-off); inconclusive = no clear call, values can overlap the other calls; inactive = mostly above about 0.92."}
{"compound": "CC(N)C12CC3CC(CC(C3)C1)C2", "note": "(centres undefined)", "values": [{"measurement": "normalized growth", "setting": "[1]", "value": 0.992}, {"measurement": "normalized growth", "setting": "[2]", "value": 0.977}, {"measurement": "normalized growth", "setting": "[3]", "value": 0.989}, {"measurement": "normalized growth", "setting": "[4]", "value": 0.935}, {"measurement": "normalized growth", "setting": "[5]", "value": 1.02}, {"measurement": "normalized growth", "setting": "[6]", "value": 0.944}, {"measurement": "normalized growth", "setting": "[7]", "value": 1.01}, {"measurement": "normalized growth", "setting": "[8]", "value": 0.979}]}
{"compound": "CC(C)(C)C(=O)NC(=S)N/N=C\\c1cc(Cl)cc(Cl)c1O", "values": [{"measurement": "normalized growth", "setting": "locus YAR019C, strain CDC15, active compounds read low", "value": 0.924}, {"measurement": "normalized growth", "setting": "locus YBL105C, strain PKC1, active compounds read low", "value": 0.937}, {"measurement": "normalized growth", "setting": "locus YBR135W, strain CKS1, active compounds read low", "value": 0.907}, {"measurement": "normalized growth", "setting": "locus YBR136W, strain MEC1, active compounds read low", "value": 0.936}, {"measurement": "normalized growth", "setting": "locus YBR160W, strain CDC28, active compounds read low", "value": 0.94}, {"measurement": "normalized growth", "setting": "locus YDL017W, strain CDC7, active compounds read low", "value": 0.94}, {"measurement": "normalized growth", "setting": "locus YDL028C, strain MPS1, active compounds read low", "value": 0.927}, {"measurement": "normalized growth", "setting": "locus YDL101C, strain DUN1, active compounds read low", "value": 0.949}, {"measurement": "normalized growth", "setting": "locus YDL108W, strain KIN28, active compounds read low", "value": 0.936}, {"measurement": "normalized growth", "setting": "locus YDL132W, strain cdc53, active compounds read low", "value": 0.961}, {"measurement": "normalized growth", "setting": "locus YDL214C, strain PRR2, active compounds read low", "value": "0.333 (active)"}, {"measurement": "normalized growth", "setting": "locus YDR052C, strain DBF4, active compounds read low", "value": 0.945}, {"measurement": "normalized growth", "setting": "locus YDR054C, strain cdc34, active compounds read low", "value": 0.918}, {"measurement": "normalized growth", "setting": "locus YDR226W, strain ADK1, active compounds read low", "value": 0.958}, {"measurement": "normalized growth", "setting": "locus YDR477W, strain SNF1, active compounds read low", "value": "0.566 (active)"}, {"measurement": "normalized growth", "setting": "locus YER123W, strain YCK3, active compounds read low", "value": "0.167 (active)"}, {"measurement": "normalized growth", "setting": "locus YER133W, strain GLC7, active compounds read low", "value": "0.48 (active)"}, {"measurement": "normalized growth", "setting": "locus YFL009W, strain cdc4, active compounds read low", "value": 0.924}, {"measurement": "normalized growth", "setting": "locus YFL029C, strain CAK1, active compounds read low", "value": 0.923}, {"measurement": "normalized growth", "setting": "locus YFR003C, strain YPI1, active compounds read low", "value": 0.947}, {"measurement": "normalized growth", "setting": "locus YFR019W, strain FAB1, active compounds read low", "value": "0.365 (active)"}, {"measurement": "normalized growth", "setting": "locus YFR028C, strain CDC14, active compounds read low", "value": 0.938}, {"measurement": "normalized growth", "setting": "locus YGR040W, strain KSS1, active compounds read low", "value": "0.546 (active)"}, {"measurement": "normalized growth", "setting": "locus YGR052W, strain FMP48, active compounds read low", "value": "0.346 (active)"}, {"measurement": "normalized growth", "setting": "locus YGR092W, strain DBF2, active compounds read low", "value": "0.165 (active)"}, {"measurement": "normalized growth", "setting": "[1]", "value": "0.278 (active)"}, {"measurement": "normalized growth", "setting": "[2]", "value": "0.144 (active)"}, {"measurement": "normalized growth", "setting": "locus YHR082C, strain KSP1, active compounds read low", "value": "0.277 (active)"}, {"measurement": "normalized growth", "setting": "locus YHR205W, strain SCH9, active compounds read low", "value": "0.248 (active)"}, {"measurement": "normalized growth", "setting": "locus YIL147C, strain SLN1, active compounds read low", "value": 0.933}, {"measurement": "normalized growth", "setting": "[3]", "value": "0.2 (active)"}, {"measurement": "normalized growth", "setting": "locus YJL128C, strain PBS2, active compounds read low", "value": 0.974}, {"measurement": "normalized growth", "setting": "locus YJL157C, strain FAR1, active compounds read low", "value": "0.215 (active)"}, {"measurement": "normalized growth", "setting": "locus YJR016C, strain ILV3, active compounds read low", "value": 0.922}, {"measurement": "normalized growth", "setting": "locus YJR066W, strain TOR1 (second series), active compounds read low", "value": "0.149 (active)"}, {"measurement": "normalized growth", "setting": "[4]", "value": "0.182 (active)"}, {"measurement": "normalized growth", "setting": "locus YKL048C, strain ELM1, active compounds read low", "value": "0.439 (active)"}, {"measurement": "normalized growth", "setting": "locus YKL067W, strain YNK1, active compounds read low", "value": "0.286 (active)"}, {"measurement": "normalized growth", "setting": "locus YKL101W, strain HSL1, active compounds read low", "value": "0.237 (active)"}, {"measurement": "normalized growth", "setting": "locus YKL193C, strain SDS22, active compounds read low", "value": 0.921}, {"measurement": "normalized growth", "setting": "locus YKL203C, strain TOR2, active compounds read low", "value": "0.332 (active)"}, {"measurement": "normalized growth", "setting": "[5]", "value": "0.245 (active)"}, {"measurement": "normalized growth", "setting": "locus YLR133W, strain CKI1, active compounds read low", "value": "0.224 (active)"}, {"measurement": "normalized growth", "setting": "locus YLR403W, strain SFP1, active compounds read low", "value": "0.35 (active)"}, {"measurement": "normalized growth", "setting": "locus YML070W, strain DAK1, active compounds read low", "value": "0.285 (active)"}, {"measurement": "normalized growth", "setting": "locus YMR001C, strain CDC5, active compounds read low", "value": 0.919}, {"measurement": "normalized growth", "setting": "locus YMR205C, strain PFK2 (second series), active compounds read low", "value": "0.221 (active)"}, {"measurement": "normalized growth", "setting": "locus YMR277W, strain FCP1, active compounds read low", "value": 0.926}, {"measurement": "normalized growth", "setting": "locus YNL006W, strain LST8, active compounds read low", "value": 0.924}, {"measurement": "normalized growth", "setting": "locus YNL020C, strain ARK1, active compounds read low", "value": "0.19 (active)"}, {"measurement": "normalized growth", "setting": "locus YNL161W, strain CBK1, active compounds read low", "value": 0.932}, {"measurement": "normalized growth", "setting": "[6]", "value": "0.269 (active)"}, {"measurement": "normalized growth", "setting": "locus YNL207W, strain RIO2, active compounds read low", "value": 0.953}, {"measurement": "normalized growth", "setting": "locus YNL222W, strain SSU72, active compounds read low", "value": 0.926}, {"measurement": "normalized growth", "setting": "locus YNL307C, strain MCK1 (second series), active compounds read low", "value": "0.18 (active)"}, {"measurement": "normalized growth", "setting": "locus YOL078W, strain AVO1, active compounds read low", "value": 0.916}, {"measurement": "normalized growth", "setting": "locus YOL136C, strain PFK27, active compounds read low", "value": "0.242 (active)"}, {"measurement": "normalized growth", "setting": "locus YOR061W, strain CKA2, active compounds read low", "value": "0.245 (active)"}, {"measurement": "normalized growth", "setting": "locus YOR119C, strain RIO1, active compounds read low", "value": "0.547 (active)"}, {"measurement": "normalized growth", "setting": "[7]", "value": "0.173 (active)"}, {"measurement": "normalized growth", "setting": "locus YOR329C, strain SCD5, active compounds read low", "value": 0.949}, {"measurement": "normalized growth", "setting": "locus YPL031C, strain PHO85, active compounds read low", "value": "0.498 (active)"}, {"measurement": "normalized growth", "setting": "locus YPL153C, strain RAD53, active compounds read low", "value": "0.27 (active)"}, {"measurement": "normalized growth", "setting": "locus YPL204W, strain HRR25, active compounds read low", "value": "0.249 (active)"}, {"measurement": "normalized growth", "setting": "locus YPL209C, strain IPL1, active compounds read low", "value": 0.93}, {"measurement": "normalized growth", "setting": "[8]", "value": "0.285 (active)"}, {"measurement": "normalized growth", "setting": "locus YPR025C, strain CCL1, active compounds read low", "value": 0.928}, {"measurement": "normalized growth", "setting": "locus YPR106W, strain ISR1, active compounds read low", "value": 0.969}, {"measurement": "normalized growth", "setting": "locus YPR111W, strain DBF20, active compounds read low", "value": 0.954}, {"measurement": "normalized growth", "setting": "strain NNK1, active compounds read low", "value": 0.958}, {"measurement": "normalized growth", "setting": "strain TSCII, active compounds read low", "value": "0.768 (active)"}]}
